Here are results for 8 compounds from PubChem BioAssay (NCI).

Compounds without any hit were thinned out: in the full panel of roughly 83,000, 20% have a hit.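 Note: values are percent growth. 100 is the growth of untreated cells, values between 100 and 0 indicate rising inhibition; between -100 and 0 indicates cell death.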 Unmarked numbers belong to inactive results. The source made the active and inactive calls. The calls were made as follows: active = growth percent below 10; inactive = the rest.

What all share (experiment): NCI-60 one-dose screen, 48 h (100 = growth as untreated, 0 = no growth, -100 = all killed)
Holding throughout (conditions): 10 µM unless noted

The test system of assay [1] is SK-MEL-2 melanoma.
Assay [2] relates to EKVX NSCLC.
Assay [3] relates to SN12C renal.
Assay [4] concerns UO-31 renal.
Assay [5] has as its system TK-10 renal.
The subject of assay [6] is ACHN renal.
The test system of assay [7] is CAKI-1 renal.
The test system of assay [8] is CCRF-CEM leukemia.
Assay [9] has as its system MOLT-4 leukemia.
Assay [10] deals with SR leukemia.
Assay [11] has as its system RPMI-8226 leukemia.
In assay [12] the test system is OVCAR-8 ovarian.
In assay [13] the test system is OVCAR-5 ovarian.
The subject of assay [14] is OVCAR-4 ovarian.
Assay [15] relates to SK-OV-3 ovarian.
The test system of assay [16] is IGROV1 ovarian.
In assay [17] the test system is OVCAR-3 ovarian.
Assay [18] deals with HS 578T breast.
For assay [19], the system named is NCI/ADR-RES ovarian.
For assay [20], the system named is A498 renal.

Regarding `COc1cc(/C=N/OC(=O)Nc2ccccc2)cc(OC)c1OC`, the growth in [1] is 115%; in assay [2], 117%; in assay [3], 94.4%; in assay [4], 69%; in assay [5], 99%; in assay [6] it was 107%. For the same compound, the growth in [7] was 110%; in assay [8], 98.1%; in assay [9], 100%; in assay [10] it was 89.7%; in assay [11], 93.7%; in [12], 113%. The growth in assay [13] was 104%; in assay [14], 105%; in assay [15], 104%; in assay [16], 95.9%; in assay [17] it was 114%; in assay [18] it was 114%. Also, the growth in assay [19] is 109%.

On to `c1ccc(-c2nc(Nc3nccnn3)c3ccccc3n2)cc1`, for which the growth in assay [1] is 112%; in assay [2] it was 88.4%; in [3], 96.7%; in assay [4] it was 89.8%; in assay [5], 155%; in assay [6], 103%. Further, the growth was 84.9% in assay [7]; 93.2% in assay [8]; 100% in assay [9]; 91.6% in [10]; 98.4% in assay [11]; 95.3% in assay [12]. The growth in assay [13] was 97.1%; in assay [14], 122%; in assay [15], 115%; in assay [16], 92.2%; in assay [17] it was 100%; in assay [18] it was 98.8%. The growth in assay [19] was 98.8%.

For `Cc1ccc(S(=O)(=O)N2CCN(C(=O)CSc3nc4ccc(C)cc4[nH]3)CC2)cc1`, the growth in [1] was 5.46% (active); in assay [2], 97%; in [3] it was 107%; in assay [4] it was 93.3%; in [5], 129%; in assay [6], 113%. The growth is 116% in assay [7]; 99.7% in assay [20]; 94.6% in [8]; 74.4% in assay [9]; 108% in [11]; 74.5% in assay [12]. Besides, the growth in assay [13] is 117%; in assay [14], 107%; in assay [15] it was 114%; in assay [17], 111%; in assay [18], 126%; in assay [19] it was 107%.

With `Cc1ccccc1NC(=O)N/C(N)=N/c1nc2ccccc2s1`, the growth is 37.6% in [1]; 39.6% in [2]; 40% in assay [3]; 54.6% in [4]; 67% in [5]; 39.2% in assay [6]. In addition, the growth in assay [7] was 38.8%; in [8] it was 14.2%; in [9], 14.9%; in assay [10], 8.11% (active); in [11], 16.3%; in assay [12] it was 19.7%. Also, the growth was 35.5% in assay [13]; 65% in assay [14]; 65% in [15]; 14.7% in assay [16]; 1.83% (active) in [17]; 42.1% in assay [18]. For the same compound, the growth in assay [19] is 8.91% (active).

Regarding `O=C(Oc1ccccc1)C(Br)C(Br)c1ccccc1` (stereo not drawn), the growth in [1] was 95.3%; in [2], 136%; in assay [3], 109%; in assay [4], 93.3%; in [5] it was 83%; in assay [6], 78.2%. The growth in assay [7] is -66.7% (active); in assay [20] it was 91.3%; in [8], -28.7% (active); in [9] it was 7.62% (active); in assay [10], -23.6% (active); in assay [12] it was 103%. Besides, the growth is 102% in assay [13]; 114% in [15]; -47% (active) in assay [17]; 85.9% in assay [18]; 113% in [19].

Consider `Nc1nc(Nc2ccccc2SSc2ccccc2Nc2nc(N)nc(-c3cccc(Cl)c3)n2)nc(-c2cccc(Cl)c2)n1`, for which the growth in assay [1] was 105%; in assay [2], 90.5%; in assay [3], 62.1%; in [4] it was 83.9%; in assay [5], 154%; in assay [6], 88.8%. Moreover, the growth is 75.5% in assay [7]; 68.1% in [8]; 80.4% in assay [9]; 39.3% in [10]; 89.6% in assay [11]; 90.7% in assay [12]. In addition, the growth in assay [13] is 97.5%; in assay [14], 120%; in [15] it was 133%; in [16], 69.7%; in assay [17], 96.2%; in assay [18], 105%. Further, the growth in [19] is 81.3%.

Take `O=C(c1ccccc1)c1ccc(Oc2ccc([N+](=O)[O-])cc2[N+](=O)[O-])cc1`: the growth in assay [1] is 34.9%; in assay [2], 99.6%; in [3], 71.6%; in assay [4] it was 48.7%; in assay [5] it was 83.4%; in assay [6], 50.4%. In addition, the growth in assay [7] is 27.3%; in assay [8], 27.4%; in assay [9] it was 78.3%; in assay [10], 14.6%; in assay [11] it was 35.2%; in assay [12], 41.5%. Besides, the growth in assay [13] is 59.9%; in assay [14] it was 28.5%; in assay [15] it was 99.9%; in assay [16], 1.87% (active); in assay [17] it was 48.7%; in [18] it was 90.7%. The growth in [19] was 4.04% (active).

As to `N#Cc1c(-c2ccccc2)cc(-c2ccccc2)n(CCCC(=O)O)c1=O`, the growth is 97.8% in [1]; 94% in [2]; 96.2% in assay [3]; 85.8% in assay [4]; 124% in assay [5]; 97.8% in assay [6]. For the same compound, the growth in assay [7] is 97.1%; in assay [8], 104%; in assay [9], 97.3%; in assay [10] it was 91.8%; in assay [11] it was 103%; in assay [12], 51.3%. Besides, the growth in assay [13] is 104%; in assay [14], 102%; in [15] it was 105%; in assay [16] it was 99.4%; in assay [17], 112%; in [18], 107%.
